# According to PubChem BioAssay (NCI):
# The panel holds about 83,000 compounds, 20% with a hit somewhere; the sample as a whole holds those more often.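 Percent growth is the endpoint: 0 to 100 indicates growth inhibition (40 means 60% inhibition), 0 means no net growth, and negative values indicate cell death.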 Unmarked numbers belong to inactive results. Activity calls are given as the source filed them. Rule for the calls: active = growth percent below 10; inactive = the rest.
# Tests used:
# Assay in all cases: NCI-60 one-dose screen, 48 h (100 = growth as untreated, 0 = no growth, -100 = all killed)
# HCT-15 colon = settings: 10 µM unless noted
# HT29 colon = settings: 10 µM unless noted
# SNB-75 CNS = settings: 10 µM unless noted
# SNB-19 CNS = settings: 10 µM unless noted
# U251 CNS = settings: 10 µM unless noted
# PC-3 prostate = settings: 10 µM unless noted
# SK-MEL-5 melanoma = settings: 10 µM unless noted
# UACC-62 melanoma = settings: 10 µM
# LOX IMVI melanoma = settings: 10 µM unless noted
# SK-MEL-28 melanoma = settings: 10 µM
# SK-MEL-2 melanoma = settings: 10 µM unless noted
# EKVX NSCLC = settings: 10 µM unless noted
# UO-31 renal = settings: 10 µM unless noted
# TK-10 renal = settings: 10 µM
# ACHN renal = settings: 10 µM unless noted
# CAKI-1 renal = settings: 10 µM unless noted
# A498 renal = settings: 10 µM unless noted
# CCRF-CEM leukemia = settings: 10 µM unless noted
# MOLT-4 leukemia = settings: 10 µM unless noted
# SR leukemia = settings: 10 µM unless noted
Structure (SMILES),growth (HCT-15 colon),growth (HT29 colon),growth (SNB-75 CNS),growth (SNB-19 CNS),growth (U251 CNS),growth (PC-3 prostate),growth (SK-MEL-5 melanoma),growth (UACC-62 melanoma),growth (LOX IMVI melanoma),growth (SK-MEL-28 melanoma) [%],growth (SK-MEL-2 melanoma),growth (EKVX NSCLC),growth (UO-31 renal),growth (TK-10 renal),growth (ACHN renal),growth (CAKI-1 renal),growth (A498 renal),growth (CCRF-CEM leukemia),growth (MOLT-4 leukemia),growth (SR leukemia)
CCOC(=O)C(NC(=O)C(Cc1ccc(N(CCCl)CCCl)cc1)NC(C)=O)C(C)C (stereo not drawn),94.9%,67.1%,85.9%,90.6%,73.7%,67.4%,97.7%,83.1%,66.1%,101,92.7%,97.6%,82.5%,95.5%,42.7%,40.8%,107%,71.7%,56.6%,28.2%
CC1=C(CO)C2=C(C)C3(CC3)[C@@](C)(O)C(=O)C2=C1,-22.2% (active),-17.8% (active),-83.8% (active),11.3%,2.57% (active),-18.8% (active),-84.1% (active),-81.5% (active),22.8%,–,-46.8% (active),0.643% (active),-40.5% (active),-23.3% (active),-16.4% (active),-17% (active),-66.5% (active),28.6%,16%,21.4%
CC[C@@]1(O)C(=O)OCc2c1cc1n(c2=O)Cc2cc3ccccc3nc2-1,-18.7% (active),-31.8% (active),-41.8% (active),-0.517% (active),-31.6% (active),-22.3% (active),-83.9% (active),-49.1% (active),-62.4% (active),–,-20.7% (active),13.5%,-59.6% (active),-8.5% (active),-72.6% (active),-37.9% (active),-77.4% (active),-28.1% (active),-17.4% (active),-3.04% (active)
